Source: PubChem BioAssay
Shown are actives, neighbours in structure and some others; about 14% of the full set was active somewhere.
Shiga inhibitor: Shiga toxin inhibition; Vero cells, Shiga toxin protein synthesis inhibition reporter; inhibition, % at 38.7 µM; actives 9.2% (n = 290,000); in the data active = inhibition mostly above about 28%, no sharp cut-off; inactive = mostly below about 43%
FBPA Giardia inh: blocks Giardia fructose-bisphosphate aldolase activity; purified Giardia FBPA; A8B2U2; actives 0.71% (n = 290,000); Potency, µM (doses to about 59.6 µM), most hits filed as inhibitors; AID 2451; active = well fitted curve in the direction sought with a large enough effect; inconclusive = small, poorly fitted or top-dose-only effect, or another doubt; inactive = no such curve, though single readings can be large; an effect the other way counts as inactive or inconclusive; also: nearly all actives have a fitted effect of over 55% in size
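Giardia FBPA (40 nM reagent) was preincubated 10 min at RT with compound (up to 57.5 uM final), then substrate plus GAPDH/TPI/NAD/arsenate coupling system with diaphorase/resazurin was added; resorufin fluorescence (525/598 nm) was read after 20 min.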
LmPK inh: blocks Leishmania mexicana pyruvate kinase activity. Q27686. purified LmPK, Kinase-Glo ATP luminescence, 1 h. Potency, µM (series often up to 57.5 µM), actives largely listed as inhibitors. actives 0.37% (n = 290,000); active = well fitted curve in the direction sought with a large enough effect; inconclusive = small, poorly fitted or top-dose-only effect, or another doubt; inactive = no such curve, though single readings can be large; an effect the other way counts as inactive or inconclusive
Target sequence (Q27686 whole entry, looked up): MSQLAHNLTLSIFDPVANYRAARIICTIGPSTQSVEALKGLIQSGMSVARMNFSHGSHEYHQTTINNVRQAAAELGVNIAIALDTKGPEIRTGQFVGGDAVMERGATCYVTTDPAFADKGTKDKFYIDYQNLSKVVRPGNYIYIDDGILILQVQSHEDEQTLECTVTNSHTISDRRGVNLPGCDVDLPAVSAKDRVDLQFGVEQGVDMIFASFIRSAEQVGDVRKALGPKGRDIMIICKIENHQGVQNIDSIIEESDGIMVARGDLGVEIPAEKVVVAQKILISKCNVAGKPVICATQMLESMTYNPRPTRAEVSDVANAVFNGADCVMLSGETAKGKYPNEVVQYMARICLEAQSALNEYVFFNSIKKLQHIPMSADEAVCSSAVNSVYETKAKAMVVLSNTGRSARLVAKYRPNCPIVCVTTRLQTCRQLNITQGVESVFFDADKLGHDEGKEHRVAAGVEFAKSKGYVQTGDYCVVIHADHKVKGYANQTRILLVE
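ATP generated from ADP (0.1 mM) and PEP (0.5 mM) by 0.1 nM LmPK over 1 h at room temperature (pH 7.2 imidazole buffer) was detected by coupled luciferase luminescence. Values were normalized to uninhibited and no-enzyme wells.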
NS1 function inh: blocks influenza NS1 protein function; Potency, µM (highest dose often 46.1 µM); actives 0.4% (n = 270,000); also: actives are rising curves; nearly all actives have a fitted effect of over 50% in size
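Read-out: OD600 growth recovery of NS1-expressing budding yeast. Cells grown overnight at 30C in -URA glucose medium, washed, resuspended and diluted 1:100 in 2% galactose assay medium, pH 6.0. Same strain lacking NS1 served as positive control.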
CHX counter: affects cycloheximide protein synthesis inhibition readout, counter-screen. cell reporter, cycloheximide protein synthesis inhibition counterscreen. AID 2314. actives 12% (n = 300,000). max response, %; in the data active = max response mostly above about 13%, no sharp cut-off; inactive = mostly below about 14%; also: read at 38.3 µM for the half of the compounds with a filed dose
Flu NS1 inh: influenza NS1 function inhibition validation. shares compounds with NS1 function inh. influenza NS1 function cell assay, 15-point titration. activity change, negative = inhibition, % at 32.9 µM. 1,400 tested, under 10 active. AID 492980
Of the large screens only hits and unclear results are named; the others gave an inactive call (follow-up assays come after a bar, where shown). Unless noted, calls follow the shape of the full dose curve.

COc1ccc(C(=O)NCC2(c3ccccc3)CCCC2)c(OC)c1	none
CCOC(=O)C1CCCN(C(=O)Cn2sc3nc(C)cc(C)c3c2=O)C1 (centres undefined)	NS1 function inh 5µM | Flu NS1 inh inconclusive
CCCC1([C@H](O)C/C=C/[C@H]2[C@H](O)CC(=O)[C@@H]2CCCCCCC(=O)OC)CCC1	none (no result: LmPK inh, NS1 function inh)
CC1CC2(C)Oc3ccccc3C3OCC1(CO)C(C)C32 (centres undefined)	NS1 function inh inconclusive | Flu NS1 inh inactive
Cn1cc(C=C2C(=O)OC3(CCCCC3)OC2=O)c2ccccc21	none
C/C(=N\NC(=O)c1c(Cl)cnn1C)c1cccc(NC(=O)C(C)C)c1	none
CCn1c(SCC(=O)N2CCC(C)CC2)nc2c(c1=O)SCC2	NS1 function inh 2µM | Flu NS1 inh inactive
CC(Sc1nc2ccccc2s1)C(=O)N(C)Cc1ccccc1 (centres undefined)	none
O=C(CS(=O)(=O)c1ccccc1)Nc1nnc(Cc2ccccc2)s1	none
CCCc1cc(=O)[nH]c(SCC(=O)Nc2cc(C)on2)n1	none (no result: NS1 function inh)
COc1ccc(C2(CNC(=O)CCC(=O)O)CCCC2)cc1	NS1 function inh 13µM | Flu NS1 inh inactive
Cc1ccccc1C(=O)N1CCc2cc(-c3nc(NC(=O)Cc4ccc5c(c4)OCO5)sc3C)ccc21	NS1 function inh inconclusive | Flu NS1 inh inactive
OC(CNCC(c1ccco1)N1CCCCC1)c1ccccc1 (centres undefined)	FBPA Giardia inh inconclusive, NS1 function inh 2.2µM | Flu NS1 inh inactive
COc1cc(C2CC(c3cccnc3)=NN2c2ccc(F)cc2)cc(OC)c1OC (centres undefined)	none
C/C(=N/NC(=O)CNC(=O)c1cccnc1)c1ccc(Cl)cc1	none
Cc1ccccc1-n1nc(C(=O)O)c(C)c(C#N)c1=O	NS1 function inh 2.8µM | Flu NS1 inh inactive
Cc1ccc(N=Nc2c(O)ccc3cc(S(=O)(=O)O)ccc23)cc1	none (no result: Shiga inhibitor, FBPA Giardia inh, LmPK inh, CHX counter)
CCc1ccccc1NC(=O)c1cc(-c2ccc(OC)cc2)on1	none
CCCCC1=CC2=CC(=O)C(C)(OC(=O)CC)C(=O)C2=CN1CCc1ccccn1 (centres undefined)	FBPA Giardia inh inconclusive, NS1 function inh inconclusive | Flu NS1 inh inactive
Cc1cc(C)nc(OC(C(=O)O)C(OCCC(C)C)(c2ccccc2)c2ccccc2)n1 (centres undefined)	NS1 function inh 2.5µM | Flu NS1 inh inactive
C[C@@H](CN1C(=O)C(=O)NC[C@@H]1C)NC(=O)CC12CC3CC(CC(C3)C1)C2	none
CCCCc1ccc(NC(=O)CSC2=C(C#N)C(c3ccco3)C3=C(CCCC3=O)N2)cc1 (centres undefined)	NS1 function inh 20µM, CHX counter 19 | Flu NS1 inh inconclusive
Cc1ccc(CCN2CC(C(=O)NCc3ccco3)CC2=O)cc1 (centres undefined)	NS1 function inh inconclusive | Flu NS1 inh inactive
Cc1c(C(=O)O)nn(-c2cccc(C(F)(F)F)c2)c(=O)c1C#N	none
CC(C1CC1)N(C(=O)NC1CCS(=O)(=O)C1)c1ccccc1 (centres undefined)	NS1 function inh inconclusive | Flu NS1 inh inactive
CCCCC[CH2][Hg][S]C1=C2N=CNC2NC(N)=N1 (centres undefined)	none (no result: Shiga inhibitor, FBPA Giardia inh, LmPK inh, CHX counter)
O=C(c1cnn2c(C(F)(F)F)cc(-c3cccs3)nc12)N1CCN(C(c2ccccc2)c2ccccc2)CC1	NS1 function inh 16µM | Flu NS1 inh inactive
Cc1ccnc(OC(C(=O)O)C(OCc2ccccc2)(c2ccccc2)c2ccc(C(F)(F)F)cc2)n1 (centres undefined)	NS1 function inh inconclusive | Flu NS1 inh inactive
Cc1ccc(-[n+]2cc(=O)o[nH]2)cc1	none (no result: Shiga inhibitor, FBPA Giardia inh, LmPK inh, CHX counter)
Cc1cc(C)nc(Oc2ccc(Br)cc2)n1	none
O=C(O)C1C2CCC(CC2)C1C(=O)N1CCN(Cc2ccc(F)cc2)CC1 (centres undefined)	none
Cc1cc(C(=O)O)ccc1-n1c(C)cc(/C=C2\SC(=O)NC2=O)c1C	FBPA Giardia inh inconclusive, NS1 function inh 11µM | Flu NS1 inh inactive
COc1ccc(-c2nn(-c3ccccc3)cc2/C=N/NC(=O)c2cccc(S(=O)(=O)Nc3ccccc3OC)c2)cc1	NS1 function inh 10µM | Flu NS1 inh inactive
COc1ccc(CNC(=O)CCCCCn2c(SCC#N)nc3cc4c(cc3c2=O)OCO4)cc1	NS1 function inh 11µM | Flu NS1 inh inactive
COc1ccc(CCN(Cc2nc3ccccc3c(=O)[nH]2)C(=O)c2ccco2)cc1OC	NS1 function inh 8.9µM | Flu NS1 inh inactive
O=C(NCCCn1ccnc1)c1ccc(OCC(F)(F)F)cc1	none
Cc1nc(C)c(-c2nnc(-c3ccc(C(C)(C)C)cc3)o2)cc1C(=O)NN	NS1 function inh 10µM | Flu NS1 inh inactive
CCN(CC)C[C@@H](O)CN1CCCCc2nc(C)c(C)cc21	none (no result: Shiga inhibitor, LmPK inh, NS1 function inh, CHX counter)
Cn1c(=O)cc(OCCCC(=O)NCCCN2CCN(Cc3ccccc3)CC2)c2ccccc21	NS1 function inh 3.5µM | Flu NS1 inh inactive
C=C1CCC2C(CC2(C)C)C(=C)CC/C1=N/O (centres undefined)	none (no result: Shiga inhibitor, LmPK inh, NS1 function inh, CHX counter)
CCCCC1=CC2=C(c3ccco3)C(=O)C(C)(OC(=O)c3ccc(OC)cc3)C(=O)C2=CN1CCc1ccccn1 (centres undefined)	FBPA Giardia inh inconclusive, NS1 function inh inconclusive | Flu NS1 inh inactive
Cc1ccc(/C=N/Nc2nnc(Cc3ccccc3)c(=O)[nH]2)o1	none (no result: NS1 function inh)
Cc1cc(NC(=O)CCC(=O)N(CCC(C)C)C(C(=O)NCC2CCCO2)c2ccccc2C)no1 (centres undefined)	none
CCCCNC(=O)CS(=O)Cc1nc(-c2cccs2)oc1C (centres undefined)	NS1 function inh 11µM | Flu NS1 inh inactive
CC1=NN(Cc2cc(C(C)(C)C)c(O)c(C(C)(C)C)c2)C(=O)C1	FBPA Giardia inh inconclusive, NS1 function inh 14µM | Flu NS1 inh inconclusive
CCOC(=O)C1CCCN(CC(=O)Nc2nc(-c3ccccc3)cs2)C1 (centres undefined)	none (no result: Shiga inhibitor)
Cc1oc(-c2ccccc2F)nc1CS(=O)CC(=O)NCc1cccs1 (centres undefined)	NS1 function inh 11µM | Flu NS1 inh inactive
COC(=O)CCCC1=CC2=CC(=O)C(C)(OC(=O)c3cccs3)C(=O)C2=CN1CCc1ccccn1 (centres undefined)	FBPA Giardia inh inconclusive
Cc1ccc(C(=O)N/C(=C\c2cn(S(=O)(=O)N(C)C)c3ccccc23)C(=O)NCCCN2CCOCC2)cc1	none
O=C(O)c1ccc(CSc2nnnn2-c2ccc(F)cc2)cc1	none
CCOC(=O)CCc1nc2ccccc2[nH]c1=O	none
COC(=O)C1=Nc2ccccc2/C1=C\c1c(O)n(-c2ccc(Br)cc2)c(=O)[nH]c1=O	NS1 function inh 10µM | Flu NS1 inh inactive
CCCn1cc(CN2CCC(n3nccc3NC(=O)C(OC)c3ccccc3)CC2)c(C)n1 (centres undefined)	none
